IL-1B inflam inh: blocks inflammasome-driven IL-1 beta release; THP-1 LPS/ATP IL-1B secretion, AlphaLISA, 16 h; active compounds read low; activity change, % at 57.5 µM; 4.7% of 360,000 active; in the data active means activity change below about -50%; inconclusive means mostly about -30% to -49%
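THP-1 cells pretreated 1 hr with compounds (up to 57.5 uM final), then stimulated with LPS (250 ng/mL final) plus ATP (1.25 mM final); secreted IL-1B measured by AlphaLISA after 16 hr, decreased signal indicating inhibition.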
DT40 TDP1 no CPT: qHTS for Inhibitors of human tyrosyl-DNA phosphodiesterase 1 (TDP1): qHTS in cells in absence of CPT. 15% of 420,000 active. Potency, µM (series often up to 46.2 µM), hits mostly inhibitors. DT40 Tdp1-/- hTDP1 cells, no CPT, ATP luminescence, 48 h; further: nearly all actives have a fitted effect of over 55% in size
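Luminescent ATP content (CellTiter-Glo) served as the growth readout. Knockout chicken DT40 cells expressing human TDP1 were exposed to compounds without camptothecin for a minimum 48 hr at 37 °C.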
ALOX12 inh: ALOX12 (human) lipoxygenase inhibition | 1.1% of 580,000 active | purified 12hLO, xylenol orange hydroperoxide absorbance | P18054 | AID 1671190 | Potency, µM (highest dose often 108 µM), usual class: inhibitors
Target sequence (P18054 whole entry, looked up): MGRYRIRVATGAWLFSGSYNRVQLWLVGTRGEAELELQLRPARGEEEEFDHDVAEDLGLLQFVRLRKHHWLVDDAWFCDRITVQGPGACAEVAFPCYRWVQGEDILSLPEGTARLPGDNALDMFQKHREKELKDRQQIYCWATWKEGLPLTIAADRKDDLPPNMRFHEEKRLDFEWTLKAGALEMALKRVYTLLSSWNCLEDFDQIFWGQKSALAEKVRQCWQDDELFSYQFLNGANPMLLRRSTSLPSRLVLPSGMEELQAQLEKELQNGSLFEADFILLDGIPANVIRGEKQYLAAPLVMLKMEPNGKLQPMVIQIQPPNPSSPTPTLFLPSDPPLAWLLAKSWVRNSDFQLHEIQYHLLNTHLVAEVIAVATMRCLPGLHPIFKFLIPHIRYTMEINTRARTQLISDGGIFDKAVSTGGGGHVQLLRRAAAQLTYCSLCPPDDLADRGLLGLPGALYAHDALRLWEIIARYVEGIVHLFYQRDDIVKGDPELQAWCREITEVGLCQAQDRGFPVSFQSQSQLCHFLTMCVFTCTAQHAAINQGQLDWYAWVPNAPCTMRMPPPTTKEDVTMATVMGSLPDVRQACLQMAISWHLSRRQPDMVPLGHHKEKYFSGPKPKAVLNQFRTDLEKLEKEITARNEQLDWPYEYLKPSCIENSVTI
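Purified human 12hLO at 150 nM in 25 mM Hepes, 0.01% Triton X-100, pH 7.0, preincubated 15 min at room temperature with compound. Reaction started with 40 uM arachidonic acid, 30 min at room temperature. Hydroperoxide measured by Fe-xylenol orange, 573/405 nm absorbance ratio.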
HT1080NT lethal: kills 2HG-producing HT-1080-NT fibrosarcoma cells; HT-1080-NT fibrosarcoma viability, CellTiter-Glo ATP luminescence, 48 h; Potency, µM (titrated, usually from 46.1 µM), hits mostly cytotoxic; 1.6% of 360,000 active; AID 686970;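 further: NT is the 2HG producing partner of a matched IDH1 knockdown line; nearly all actives have a fitted effect of over 55% in size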
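Compounds were tested in concentration-response format on HT-1080-NT cells for 48 hours at 37 degrees C. Cell viability came from CellTiter-Glo luminescence; curves were classified by r2, response magnitude and activity.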
HT1080 IDH1KD tx: kills HT-1080 cells with IDH1 knockdown; 2% of 360,000 active; Potency, µM (highest dose often 46.1 µM), hits mostly cytotoxic; HT-1080 IDH1 knockdown viability, ATP luminescence, 48 h
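Cytotoxicity counter-line: IDH1KD HT-1080, 48 h, CellTiter-Glo. Curves classed by r2, magnitude and activity.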
DT40 TDP1 CPT: DT40-hTDP1 cell growth loss with CPT | Potency, µM (top dose mostly 46.2 µM), usual class: inhibitors | 12% of 420,000 active | AID 686979 | chicken DT40 Tdp1-/-;hTDP1 cells + 20 nM CPT, ATP luminescence, 48 h; further: nearly all actives have a fitted effect of over 55% in size
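Chicken DT40 Tdp1-/- cells stably complemented with human TDP1 were seeded at 400 cells/well in medium containing 20 nM camptothecin, exposed to pin-transferred compounds, and grown at 37 °C for at least 48 hr. Viability was read as ATP luminescence.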
Numbers stand for hits; - = inactive; ? = inconclusive; . = no result given; ! = a repeat was not active; [ ] = remark or other dose. Only a selection was taken, and hits are over-represented in it overall. Unless noted, the call rests on the fitted dose curve; in most records, active means well fitted curve in the direction sought with a large enough effect; inconclusive means small, poorly fitted or top-dose-only effect, or another doubt; inactive means no such curve, though single readings can be large; an effect the other way counts as inactive or inconclusive.

SMILES | IL-1B inflam inh | DT40 TDP1 no CPT | ALOX12 inh | HT1080NT lethal | HT1080 IDH1KD tx | DT40 TDP1 CPT
CN1Cc2ccccc2-n2ccnc2C12CCN(C(=O)c1cccc(Cl)c1)CC2 | . | . | - | . | . | .
CC(=O)[C@H]1[C@H](C#N)C[C@H]2[C@@H]3CC=C4C[C@@H](O)CC[C@]4(C)[C@H]3CC[C@@]21C | - | 13µM! | - | - | - | ?
CN1CCC(O)(c2ccc(Cl)cc2)C(C(=O)c2ccc(Cl)cc2)C1 (configuration not stated) | - | 2.91µM | ? | - | - | 2.59µM
CCOC(=O)[C@]12Cc3cc4ccccc4cc3[C@H]1N(Cc1ccccc1)C(=O)c1cc(OC)ccc12 | -109 | 6.5µM | ? | 21µM | 15µM | 8.2µM
CC(C)N1CCC(NC(=O)c2cn(Cc3ccccc3)c3ccccc23)CC1 | . | . | - | . | . | .
Cc1ccc(NC(=O)NCc2ccc3c(c2)CCN3C(=O)c2ccccc2)c(Cl)c1 | . | 23µM | ? | . | . | ?
CN1CCN(c2cc(N3CCCC3)c([N+](=O)[O-])cc2F)CC1 | ? | ? | - | - | - | -
C[C@@]12CC[C@@H]3c4ccc(O)cc4C[C@H](CCCCCCCCCS(=O)CCCC(F)(F)C(F)(F)F)[C@H]3[C@@H]1CC[C@@H]2O (some centres not stated) | . | 12µM | - | . | . | -
CCOc1ccccc1NC(=O)NCc1ccc2c(c1)CCN2C(=O)c1ccccc1 | . | 16µM | - | . | . | 23µM
COc1ccc(-n2nnnc2C(c2cccc3ccccc23)N2CCC3(CC2)C(=O)NCN3c2ccccc2)cc1 (configuration not stated) | ? | 9.2µM | - | - | - | -
CCCCC[C@@H]1CCCCC[C@@H](O)C[C@H](O)[C@H](O)/C=C/C(=O)O1 | - | ? | - | - | - | ?
COc1ccc(-c2cc(C(=O)N3CCN(c4ccccc4OC)CC3)c3cc(C(C)C)ccc3n2)cc1 | . | 21µM | ? | . | . | 23µM
COc1ccc(OC)c(S(=O)(=O)NC[C@H]2C[C@@H]3CCN2C[C@@H]3c2cc(-c3cccs3)nn2C)c1 | . | . | - | . | . | .
O=[N+]([O-])c1ccc(NCCNS(=O)(=O)c2ccccc2)c2ncccc12 | . | . | - | . | . | .
CC(C)(C)NC(=O)NC(=O)CN1CC=C(c2ccccc2)CC1 | - | 13µM | - | - | - | 16µM
O=C(c1ccccc1)N1C[C@@H](c2ccc3c(c2)OCO3)[C@@H]2[C@H]1C1CCN2CC1 | . | . | - | . | . | .
OC1(c2ccccc2)CCNC2CCCCC21 (configuration not stated) | - | ? | - | - | - | 18µM
CCOC(=O)c1cccc(-[n+]2c(-c3ccccc3)cc(-c3ccccc3)cc2-c2ccccc2)c1 | -67 | 1.6µM | - | ? | 18µM | 1.6µM
CCC(c1nnnn1-c1ccc2c(c1)OCCO2)N1CCC(n2c(=O)[nH]c3ccccc32)CC1 (configuration not stated) | - | 9.2µM | ? | ? | ? | 10.3µM
c1ccc(/N=C2\N=C(Nc3ccccn3)c3ccccc32)nc1 | - | 0.15µM | - | ? | - | 0.21µM
CCCNC(=O)N1CC2CN(C(C)C)CC(C1)O2 | . | . | - | . | . | .

Screening data deposited in PubChem by National Center for Advancing Translational Sciences (NCATS).
